In all, about 1,100 compounds were measured (“Wnt reporter firefly/Renilla luciferase ratio relative to plate median”: median about 1.1, highest 2% from about 1.6 on). The list comes from a sample in which the highest values are over-represented; it also holds similar structures and randomly drawn compounds.
System: HEK293T (UBE3A T485A transfected, BAR Wnt reporter)
Experiment: Wnt reporter firefly/Renilla luciferase ratio relative to plate median (fold (linear ratio)); higher = more Wnt/beta-catenin reporter activation
Conditions: 24 h
In short: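 Chemicals were robotically dosed at 0.01–100 uM for 24 h onto HEK293T cells, starting four hours after transfection with a BAR firefly luciferase Wnt reporter, TK-Renilla and an expression plasmid. The cells had been plated at 4500 cells/well in DMEM with 10% FBS at 37°C and 5% CO2. Following a Dual-Glo luciferase readout, the firefly/Renilla ratio served as the Wnt activity measure and raw Renilla as the cell health measure, both median-centred on each plate. Each value is the mean of four biological replicates.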

Compound	Wnt reporter firefly/Renilla luciferase ratio (concentration: 0.1 uM)	Wnt reporter firefly/Renilla luciferase ratio (concentration: 1 uM)	Wnt reporter firefly/Renilla luciferase ratio (concentration: 10 uM)	Wnt reporter firefly/Renilla luciferase ratio (concentration: 100 uM)	Wnt reporter firefly/Renilla luciferase ratio (concentration: 0.01 uM)	Wnt reporter firefly/Renilla luciferase ratio (concentration: .1 uM)
O=C(O)c1cn(C2CC2)c2cc(N3CCNCC3)c(F)cc2c1=O [Ciprofloxacin]	0.853	1.01	0.882	1.74	0.979	–
COC(=O)c1ccccc1C(=O)O [Monomethyl phthalate]	1.05	1.09	1.11	1.4	1.05	–
O=C(CCCCCCC(=O)Nc1ccccc1)NO [Vorinostat (SAHA)]	1.23	1.05	3.08	–	1.33	–
CCCCOC(=O)CCCCCCCCC(=O)OCCCC [Dibutyl decanedioate]	0.951	0.896	0.802	2.33	–	–
CCNc1ccccc1 [N-Ethylaniline]	0.799	1.03	0.96	1.2	–	–
CCCCC(CC)C(=O)O (stereo not drawn) [2-Ethylhexanoic acid]	0.925	1	1.4	1.2	–	–
CC(C)=CCCC(C)=CC=O [3,7-Dimethyl-2,6-octadienal]	1.11	1.26	1.03	1.09	–	–
CCCCCCCCCCCCCCOS(=O)(=O)[O-].[Na+] [Sodium myristyl sulfate]	1.14	1.11	1.06	0.293	–	–
NCCO [Ethanolamine]	–	0.968	1.41	2.04	–	1.09
OC[C@H]1O[C@@H]2O[C@H]3[C@H](O)[C@@H](O)[C@@H](O[C@H]4[C@H](O)[C@@H](O)[C@@H](O[C@H]5[C@H](O)[C@@H](O)[C@@H](O[C@H]6[C@H](O)[C@@H](O)[C@@H](O[C@H]7[C@H](O)[C@@H](O)[C@@H](O[C@H]1[C@H](O)[C@H]2O)O[C@@H]7CO)O[C@@H]6CO)O[C@@H]5CO)O[C@@H]4CO)O[C@@H]3CO [alpha-Cyclodextrin]	1.02	1.09	0.976	0.971	–	–
Cc1ccc(C(C)C)c(O)c1 [Thymol]	0.988	1.09	1.29	1.08	–	–
S=C([S-])NCCNC(=S)[S-].S=C([S-])NCCNC(=S)[S-].[Mn+2].[Zn+2] [Mancozeb]	0.999	0.95	0.951	–	0.932	–
C[C@@H](Oc1ccc(CNC(=O)c2cccnc2Oc2ccc3c(c2)OCO3)c(F)c1)C(=O)O	1.14	1.12	1.13	1.33	–	–
CCCCCCCCCCCCOS(=O)(=O)[O-].[Na+] [Sodium dodecyl sulfate]	1.32	0.99	1.05	0.875	–	–
CCCCOC(=O)C(C)Oc1ccc(Oc2ccc(C(F)(F)F)cn2)cc1 (centres undefined) [Fluazifop-butyl]	1.71	1.15	1.54	1.13	1.15	–
O=C(OCCCCCCOC(=O)c1ccccc1)c1ccccc1 [Hexane-1,6-diyl dibenzoate]	0.955	0.846	1.01	1.37	–	–
O=C(O)c1cccnc1 [Nicotinic acid]	1.02	1.17	0.874	1.27	–	–
CC(C)(C)c1cccc(C(C)(C)C)c1O [2,6-Di-tert-butylphenol]	1.12	1.01	1.3	1.72	–	–
COc1ccc(S(=O)(=O)N2C(=O)[C@@](c3ccccc3OC)(N3C[C@H](O)C[C@H]3C(=O)N(C)C)c3cc(Cl)ccc32)c(OC)c1 [Nelivaptan]	1.09	0.857	0.612	0.355	–	–
CC(=O)OCCC(C)C [3-Methylbutyl acetate]	1.41	0.938	1.03	1.09	–	–

Compound	Wnt reporter firefly/Renilla luciferase ratio (concentration: 0.1 uM)	Wnt reporter firefly/Renilla luciferase ratio (concentration: 1 uM)	Wnt reporter firefly/Renilla luciferase ratio (concentration: 10 uM)	Wnt reporter firefly/Renilla luciferase ratio (concentration: 100 uM)	Wnt reporter firefly/Renilla luciferase ratio (concentration: 0.01 uM)	Wnt reporter firefly/Renilla luciferase ratio (concentration: .1 uM)
CC(=O)c1ccccc1 [Acetophenone]	1.48	1.03	1.27	1.46	–	–
O=c1ccn(C2OC(COP(=O)(O)OP(=O)(O)OP(=O)(O)O)C(O)C2O)c(=O)[nH]1 (centres undefined)	1.13	1.15	1.07	1.94	1.43	–
CO[C@H]1/C=C/O[C@@]2(C)Oc3c(C)c(O)c4c(O)c(c(/C=N/N5CCN(C)CC5)c(O)c4c3C2=O)NC(=O)/C(C)=C\C=C\[C@H](C)[C@H](O)[C@@H](C)[C@@H](O)[C@@H](C)[C@H](OC(C)=O)[C@@H]1C [Rifampicin]	1.29	1.07	1.27	0.362	–	–
CC(C)(c1ccc(O)cc1)c1ccc(O)cc1 [Bisphenol A]	1.13	1.05	0.924	0.302	1.09	–
CCN(Cc1cccc(S(=O)(=O)[O-])c1)c1ccc(C(=C2C=CC(=[N+](CC)Cc3cccc(S(=O)(=O)[O-])c3)C=C2)c2ccccc2S(=O)(=O)[O-])cc1.[Na+].[Na+]	0.943	1.04	0.706	0.433	–	–
O=C(O)c1ccccc1C(=O)OCc1ccccc1 [Monobenzyl phthalate]	1.1	0.986	1.31	1.16	–	–
CCCCCCCCO [1-Octanol]	0.948	0.949	1.11	1.09	–	–
CN1C(=O)CC[C@H]1c1cccnc1 [Cotinine]	0.928	0.981	1.03	1.13	–	–
CCCCOC(=O)[C@@H](C)Oc1ccc(Oc2ccc(C(F)(F)F)cn2)cc1 [Fluazifop-P-butyl]	0.832	1.04	1.09	1.67	0.757	–
CCCCOC(=O)c1ccccc1 [Butyl benzoate]	1.4	0.911	1.09	1.11	–	–
Oc1ccccc1 [Phenol]	0.93	1.28	1.19	1.35	–	–
CCN(Cc1c(F)cccc1Cl)c1c([N+](=O)[O-])cc(C(F)(F)F)cc1[N+](=O)[O-] [Flumetralin]	1.65	1.11	0.843	0.851	1.23	–
CC(=O)Oc1ccccc1C(=O)O [Aspirin]	1.2	1.04	1.15	0.812	–	–
Nc1ccc(C(=O)O)cc1 [4-Aminobenzoic acid]	1.22	1.07	0.948	1.2	–	–
CN(C)C(=O)NC1(c2ccccc2)CCN(CCC[C@@]2(c3ccc(Cl)c(Cl)c3)CCCN(C(=O)c3ccccc3)C2)CC1	1.08	0.903	0.985	–	–	–
N#CSCSc1nc2ccccc2s1 [2-(Thiocyanomethylthio)benzothiazole]	0.88	1.09	1.06	–	0.895	–
CCc1ccc(CCOc2ccc(CC3SC(=O)NC3=O)cc2)nc1.Cl (centres undefined) [Pioglitazone hydrochloride]	0.94	0.896	0.903	1.1	–	–
CCOC(N)=O [Urethane]	1.05	0.955	1.11	1.3	–	–
CC1COc2c(N3CCN(C)CC3)c(F)cc3c(=O)c(C(=O)O)cn1c23 (centres undefined) [Levofloxacin]	1.2	1.05	1.11	1.45	1.21	–
Cc1oc2c(NC(=O)c3c(Cl)cccc3Cl)cccc2c1C(C)(C)O	1.01	1.14	0.7	–	–	–

Compound	Wnt reporter firefly/Renilla luciferase ratio (concentration: 0.1 uM)	Wnt reporter firefly/Renilla luciferase ratio (concentration: 1 uM)	Wnt reporter firefly/Renilla luciferase ratio (concentration: 10 uM)	Wnt reporter firefly/Renilla luciferase ratio (concentration: 100 uM)	Wnt reporter firefly/Renilla luciferase ratio (concentration: 0.01 uM)	Wnt reporter firefly/Renilla luciferase ratio (concentration: .1 uM)
CCCCCCCCCCCCCCCCOS(=O)(=O)[O-].[Na+] [Sodium hexyldecyl sulfate]	0.784	1.09	0.931	1.7	–	–
CCOC(=O)C(C)Oc1ccc(Oc2nc3ccc(Cl)cc3o2)cc1 (centres undefined) [Fenoxaprop-ethyl]	1.37	0.888	0.884	0.813	1.14	–
CCCN(CCC)C(=O)SCC	1.22	0.859	1.3	1.09	1.35	–
O=C(N[C@@H](Cc1ccccc1)[C@@H](O)C(=O)N1C[C@@H](O)[C@@H](O)C1)c1cc2cc(Cl)ccc2[nH]1 [Ingliforib]	1.29	1.69	0.888	0.353	–	–
O=C(O)/C=C/C(=O)O.O=C1c2ccccc2C(=O)N1CCc1noc(-c2ccc(CN3CCCCCC3)s2)n1	1.17	1.07	0.907	0.252	–	–
CC(C)(O)c1ccc(CNC(=O)c2cccnc2Oc2ccc(F)cc2)cc1	0.96	1.05	1.22	0.695	–	–
CC(C)(C)c1ccc(O)c(C(C)(C)C)c1 [2,4-Di-tert-butylphenol]	0.984	1.32	1.13	1.1	–	–
C#CCOC(=O)[C@@H](C)Oc1ccc(Oc2ncc(Cl)cc2F)cc1 [Clodinafop-propargyl]	1.37	1.14	1.25	0.479	1.28	–
CC(C)c1cccc(C(C)C)c1NC(=O)[N-]S(=O)(=O)c1cc(C(C)(C)O)co1.[Na+]	1.05	1.08	1.2	1.05	–	–
CC[C@]1(O)C[C@H]2C[N@](CCc3c([nH]c4ccccc34)[C@@](C(=O)OC)(c3cc4c(cc3OC)N(C=O)[C@H]3[C@@](O)(C(=O)OC)[C@H](OC(C)=O)[C@]5(CC)C=CCN6CC[C@]43[C@@H]65)C2)C1 [Vincristine]	–	–	0.418	–	0.387	–
O=C(O)c1cccc(C(=O)O)c1 [1,3-Benzenedicarboxylic acid]	1.21	1.28	1.24	1.02	–	–
CCCc1ccccc1 [Propylbenzene]	0.987	0.856	0.88	1.43	–	–
COc1cc2c3c(n(CCCn4ccnc4)c(=O)c2cc1OC)-c1cc2c(cc1C3=O)OCO2.Cl	0.457	0.72	0.631	0.938	1.15	–
CC(C)COC(=O)CCCCC(=O)OCC(C)C [Diisobutyl adipate]	1.11	1.15	1.28	1.44	–	–
c1ccc(C(O[C@@H]2CCCN(CCc3ccc4c(c3)OCO4)C2)c2ccccc2)cc1 [Zamifenacin]	1.15	1.05	0.996	1.13	–	–
CC(=O)O [Acetic acid]	1.13	1.09	1.46	1.17	–	–
CC(=O)OCCOCCOCCOC(C)=O [Triethylene glycol diacetate]	1.25	1.16	1.07	1.26	–	–
CS(=O)(=O)c1ccc([C@@H](C[C@H]2CCC(=O)C2)C(=O)Nc2cnccn2)cc1Cl [Piragliatin]	1.03	0.959	1.02	1.3	–	–
CCCCCCCCOC(=O)c1cc(O)c(O)c(O)c1 [Octyl gallate]	1.25	1.3	0.702	0.614	–	–

From the supplement of paper PMC9254222
